PubChem BioAssay AID743266 (National Center for Advancing Translational Sciences (NCATS), 2014)
The whole screen tested about 410,000 compounds, of which about 310 (0.076%) were called active. Not shown: some 2% with an inconclusive outcome. The call rests on the fitted dose curve; in most records, active means well fitted activation curve with a large enough effect; inconclusive means small, poorly fitted or top-dose-only effect, or another doubt; inactive means no such curve, though single readings can be large or run the other way. The entries come from a sample that favours actives as a whole.

Biological target: Parathyroid hormone/parathyroid hormone-related peptide receptor (Homo sapiens) (UniProt Q03431)
Experiment: qHTS for PTHR1 Agonists: Primary Screen; further: nearly all actives have a fitted effect of over 55% in size
Settings: HEK293 GP2 PTHR1 cells, GloSensor cAMP luminescence, 1 h; series mostly up to 115 µM; activation: at the top concentration
Excerpt: The goal of the proposed studies is to discover new compounds that act as potent agonists on the parathyroid hormone receptor type-1 (PTHR1). The PTHR1 plays critical roles in maintaining blood calcium and phosphate levels, as well as in controlling bone remodeling. PTHR1 agonists could thus be useful for treating diseases such as hypoparathyroidism and osteoporosis. In the former disease, an agonist drug would help maintain normal blood calcium and phosphate levels under conditions of parathyroid hormone deficiency. In the latter disease, an agonist drug would stimulate new bone formation and thus reduce the risk of fracture, under conditions of bone fragility, as occurs in aging.
To that end, we performed a quantitative high-throughput screening (qHTS) of the Molecular Libraries Probe Centers Network (MLPCN) compound libraries at the NIH Chemical Genomics Center (NCGC) for the parathyroid hormone receptor type-1 (PTHR1) using a unique HEK-293-derived cell line (GP2) that expresses the PTHR1 and a glosensor cAMP reporter construct.
NIH Molecular Libraries Probe Production Centers Network [MLPCN]
NIH Chemical Genomics Center [NCGC]
Assay Submitter (PI): Thomas Gardella, Massachusetts General Hospital
4 microL are dispensed into a 1536-well micro plate to yield 3,000 cells/well. The plates are then incubated overnight, after which 4 microL of 0.5 mM of BIoTium Luciferin plus 0.5 mM IBMX are added. They are then incubated at 37 degree for one hour before 23 nL of compounds are added through pinning and then incubated at 37 degree again for another hour. After the plates are kept at room temperature for 15 min before they are read on the ViewLux to measure luminescence.
Potency means the concentration at half of the fitted maximal effect.

Chain of Parathyroid hormone/parathyroid hormone-related peptide receptor (Homo sapiens) (Q03431 whole entry, looked up): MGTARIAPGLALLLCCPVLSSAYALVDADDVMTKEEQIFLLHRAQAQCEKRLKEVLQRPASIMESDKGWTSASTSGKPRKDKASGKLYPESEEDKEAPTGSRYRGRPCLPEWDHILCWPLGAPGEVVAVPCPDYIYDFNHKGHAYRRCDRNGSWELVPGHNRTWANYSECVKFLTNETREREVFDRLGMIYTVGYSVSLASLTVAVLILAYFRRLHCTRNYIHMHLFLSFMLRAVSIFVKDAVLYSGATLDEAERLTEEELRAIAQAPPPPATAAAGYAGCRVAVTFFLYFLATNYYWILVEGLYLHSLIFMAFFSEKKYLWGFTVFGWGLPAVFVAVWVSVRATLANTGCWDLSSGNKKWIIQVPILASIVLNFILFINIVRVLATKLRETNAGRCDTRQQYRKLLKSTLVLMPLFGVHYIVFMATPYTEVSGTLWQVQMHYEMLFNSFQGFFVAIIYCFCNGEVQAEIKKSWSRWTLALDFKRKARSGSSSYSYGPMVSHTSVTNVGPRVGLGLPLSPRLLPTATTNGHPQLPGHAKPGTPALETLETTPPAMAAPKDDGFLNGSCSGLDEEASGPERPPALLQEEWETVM

activation, inactive:
Cc1cc(OCC(=O)Nc2ncn[nH]2)c(C)c(C)c1Br -8.37%
Cc1cccc(N2CCN(c3ccc(C(=O)O)cc3NC(=O)c3ccccc3F)CC2C)c1 (stereo unspecified) -4.85%
CCOc1ccc(CNCc2c(C(=O)O)c(C)n(Cc3cccc(OC)c3)c2C)cc1OC -21.7%
Cc1ccsc1CN(C(=O)c1oc2ccc(Br)cc2c1C)C1CCS(=O)(=O)C1 (stereo unspecified) -19.6%
COc1ccc(C2(Nc3cccc(F)c3)C(=O)c3ccccc3C2=O)cc1 -29.1%
CC(C)c1ccc(NC(=O)c2ccc(Cn3nc(N4CCN(c5ccccc5)CC4)ccc3=O)o2)cc1 -7.89%
CCOC(=O)c1c(S(=O)(=O)N2CCCC(C(=O)NCc3ccc(F)cc3)C2)c(C)n(CC)c1C (stereo unspecified) -23.8%
CCc1nc2c(cnn2-c2ccc(C)cc2)c(=O)n1-c1ccc(C)cc1 -39.6%
Cc1ccccc1OCCSc1nc2ccc(NC(=O)c3ccco3)cc2s1 -22.6%
CCN1CCN(CCCNC(=O)c2cnn(-c3ccc(C)cc3C)c2C2CCN(C(=O)OC(C)(C)C)CC2)CC1 -12.3%
Cc1cccc(-c2nc(SCC(=O)Nc3cc(C)on3)c3c(=O)n(C)c(=O)n(C)c3n2)c1 -35.6%
CCN(CC)S(=O)(=O)c1ccc2c(c1)c(=O)c(C(=O)N1CCN(c3cccc(Cl)c3)CC1)cn2C -8.06%
Cc1ccc(CN2COc3cc(C)c4c(oc(=O)c5ccccc54)c3C2)cc1 -9.61%
COc1ccc(C2c3c(oc4ccccc4c3=O)C(=O)N2Cc2ccc3c(c2)OCO3)cc1 (stereo unspecified) 15.8%
CC1CCCN(c2cc3c(cc2F)c(=O)c(S(=O)(=O)c2cccc(Cl)c2)cn3Cc2ccccc2)C1 (stereo unspecified) -0.749%
COc1ccccc1C(=O)NCCn1cc(SCc2ccccc2Cl)c2ccccc21 -17.1%
CN1C(=O)c2ccccc2Sc2ccc(NC(=O)Cc3ccc(Cl)cc3)cc21 -73.4%

outcome, inactive:
Cc1cc(C)c(NC(=O)CCc2c(C)nc3c(c(C)nn3C(C)(C)C)c2C)c(C)c1
CCN(CC)c1ccc(NS(=O)(=O)c2cc(-c3cc(C)no3)ccc2C)c(C)c1
Cc1ccccc1NC(=O)Cn1cc(C(=O)c2cccs2)c2ccccc21
COc1cc(NC(=O)c2nc3ccccc3nc2C)cc(OC)c1OC
CCN(CC)S(=O)(=O)c1ccc2c(c1)nc(CN(C)C(=O)Nc1ccc(Cl)cc1)n2C
Cc1ccc(Cn2c(=O)n(-c3ccc(C)cc3)c(=O)c3c2c2cc(C)ccc2n3C)cc1
CCc1ccc(CN(Cc2ccco2)C(=O)COc2ccc(Cl)c(C)c2)cc1
CC(C)Cn1c(C2CC(=O)N(c3ccccc3Cl)C2)nc2ccccc21 (stereo unspecified)

Potency, active:
CCCCSc1ncnc2c1sc1nc(N3CCOCC3)c3c(c12)CCCC3 79.4 µM
